Data: article PMC3218832

Tests used:
Assay in all cases: protein binding microarray; high values mean tight binding
Settings in all cases: dsDNA, one strand shown
[1] = molecular target: RELARELA (p65 homodimer) (Homo sapiens, UniProt Q04206 1-307)
[2] = molecular target: p50p50 homodimer (Homo sapiens, UniProt P19838 7-356)
[3] = molecular target: T1, p52p52 homodimer (Homo sapiens, UniProt Q00653 4-332)
T1 sequence: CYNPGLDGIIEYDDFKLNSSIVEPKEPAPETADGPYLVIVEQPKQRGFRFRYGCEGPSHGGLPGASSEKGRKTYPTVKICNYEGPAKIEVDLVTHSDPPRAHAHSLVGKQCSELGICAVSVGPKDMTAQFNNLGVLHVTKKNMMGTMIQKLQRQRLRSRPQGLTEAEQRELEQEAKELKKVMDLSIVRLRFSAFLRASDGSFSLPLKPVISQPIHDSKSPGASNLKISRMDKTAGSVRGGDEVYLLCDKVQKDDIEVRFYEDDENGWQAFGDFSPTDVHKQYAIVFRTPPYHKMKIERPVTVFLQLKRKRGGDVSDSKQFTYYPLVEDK

[4] = molecular target: RELA (p65) subunit of heterodimer;p50 subunit (Homo sapiens;Homo sapiens, UniProt Q04206;P19838 1-307;7-356)
[5] = molecular target: RELA (p65) subunit of heterodimer;p52 subunit (Homo sapiens;Homo sapiens, UniProt Q04206;Q00653 1-307;4-332)
[6] = molecular target: RELB subunit;p50 subunit (Homo sapiens;Homo sapiens, UniProt Q01201;P19838 120-401;7-356)
[7] = molecular target: T2, RELB subunit;p52 subunit (Homo sapiens;Homo sapiens, UniProt Q01201;Q00653 120-401;4-332)
T2 sequence 1: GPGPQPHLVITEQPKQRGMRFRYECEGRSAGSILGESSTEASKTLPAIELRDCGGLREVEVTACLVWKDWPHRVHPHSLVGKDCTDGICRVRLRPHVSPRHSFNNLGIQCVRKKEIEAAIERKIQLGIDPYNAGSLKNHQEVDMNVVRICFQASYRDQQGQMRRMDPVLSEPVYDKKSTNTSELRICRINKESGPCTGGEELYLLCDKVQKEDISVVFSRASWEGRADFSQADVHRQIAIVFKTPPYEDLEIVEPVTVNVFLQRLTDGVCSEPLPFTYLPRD
T2 sequence 2: T1 sequence

[8] = molecular target: C-Rel subunit;p50 subunit (Homo sapiens;Homo sapiens, UniProt Q04864;P19838 1-285;7-356)
[9] = molecular target: T3, C-Rel subunit;p52 subunit (Homo sapiens;Homo sapiens, UniProt Q04864;Q00653 1-285;4-332)
T3 sequence 1: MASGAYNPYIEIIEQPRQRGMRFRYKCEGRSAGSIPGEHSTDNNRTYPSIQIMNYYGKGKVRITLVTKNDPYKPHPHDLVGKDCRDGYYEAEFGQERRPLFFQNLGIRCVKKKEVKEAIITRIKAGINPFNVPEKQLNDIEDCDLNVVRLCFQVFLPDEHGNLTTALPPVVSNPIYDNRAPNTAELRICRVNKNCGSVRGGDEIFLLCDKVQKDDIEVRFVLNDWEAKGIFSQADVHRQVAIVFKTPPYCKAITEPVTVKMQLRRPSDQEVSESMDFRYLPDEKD
T3 sequence 2: T1 sequence

Chain of p50p50 homodimer (P19838 7-356): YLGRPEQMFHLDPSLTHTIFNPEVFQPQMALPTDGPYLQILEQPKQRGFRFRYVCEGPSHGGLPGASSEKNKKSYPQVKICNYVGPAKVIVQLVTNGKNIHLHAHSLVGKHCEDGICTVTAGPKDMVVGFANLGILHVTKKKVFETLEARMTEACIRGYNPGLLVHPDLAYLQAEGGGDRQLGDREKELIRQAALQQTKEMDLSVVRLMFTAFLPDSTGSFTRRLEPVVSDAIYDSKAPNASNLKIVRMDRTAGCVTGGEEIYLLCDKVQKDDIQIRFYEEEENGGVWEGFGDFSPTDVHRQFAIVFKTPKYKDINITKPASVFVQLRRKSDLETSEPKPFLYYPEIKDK
Chain of RELARELA (p65 homodimer) (Q04206 1-307): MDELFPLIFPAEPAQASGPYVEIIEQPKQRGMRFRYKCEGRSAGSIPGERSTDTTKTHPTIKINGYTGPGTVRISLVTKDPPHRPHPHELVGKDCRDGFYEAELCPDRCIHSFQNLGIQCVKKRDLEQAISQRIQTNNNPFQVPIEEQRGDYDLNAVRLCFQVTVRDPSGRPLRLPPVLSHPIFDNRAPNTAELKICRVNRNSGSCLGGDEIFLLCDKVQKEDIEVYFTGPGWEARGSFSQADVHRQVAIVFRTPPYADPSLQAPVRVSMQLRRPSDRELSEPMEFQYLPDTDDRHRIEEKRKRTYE
Chain of RELA (p65) subunit of heterodimer;p50 subunit (Q04206 1-307, chain 1 of 2): as the sequence (Q04206 1-307) above
Chain of RELA (p65) subunit of heterodimer;p50 subunit (P19838 7-356, chain 2 of 2): as the sequence (P19838 7-356) above

Row | Sequence | binding signal [1] | binding signal [2] | binding signal [3] | binding signal [4] | binding signal [5] | binding signal [6] | binding signal [7] | binding signal [8] | binding signal [9]
1 | CGAAGCGCCCC | -0.596 z-score | -0.188 z-score | -0.173 z-score | -0.171 z-score | -0.0511 z-score | 0.0336 z-score | 0.263 z-score | -0.144 z-score | 0.0513 z-score
2 | CGAGACGTCCT | -0.768 z-score | -1.33 z-score | -0.73 z-score | -1.16 z-score | -0.933 z-score | -1.07 z-score | -0.949 z-score | -1.55 z-score | -0.864 z-score
3 | CAGAATCTCCC | 0.546 z-score | 0.713 z-score | -0.063 z-score | 0.636 z-score | 0.291 z-score | 0.641 z-score | 0.396 z-score | 0.223 z-score | 0.378 z-score
4 | AAGATTCTCCT | -0.184 z-score | -1.03 z-score | -0.669 z-score | -0.803 z-score | -0.991 z-score | -0.921 z-score | -0.819 z-score | -1.1 z-score | -0.941 z-score
5 | GAATGATCCCC | -0.194 z-score | 0.816 z-score | 0.548 z-score | 0.936 z-score | 0.697 z-score | 0.943 z-score | 0.595 z-score | 0.665 z-score | 0.409 z-score
6 | GGAAAGATCCT | -0.0836 z-score | -1.25 z-score | -0.674 z-score | -0.749 z-score | -0.654 z-score | -0.932 z-score | -0.789 z-score | -0.978 z-score | -0.449 z-score
7 | AAAGGCCTCCC | -1.18 z-score | -0.959 z-score | -0.552 z-score | -0.794 z-score | -0.782 z-score | -0.857 z-score | -0.868 z-score | -1.17 z-score | -0.735 z-score
8 | AAGTGAACCCT | -0.647 z-score | -1.09 z-score | -0.646 z-score | -0.987 z-score | -0.763 z-score | -0.923 z-score | -0.758 z-score | -1.27 z-score | -0.88 z-score
9 | CGGGTCCTCCC | -0.107 z-score | -0.467 z-score | -0.154 z-score | -0.451 z-score | -0.038 z-score | -0.526 z-score | -0.335 z-score | -0.324 z-score | 0.0736 z-score
10 | GGAATCGTCCC | 0.862 z-score | 0.42 z-score | 0.582 z-score | 0.504 z-score | 0.591 z-score | 0.29 z-score | 0.267 z-score | 0.649 z-score | 0.392 z-score
11 | CAATGAATCCC | -0.259 z-score | -0.487 z-score | -0.235 z-score | -0.428 z-score | -0.353 z-score | -0.22 z-score | -0.356 z-score | -0.0958 z-score | -0.345 z-score
12 | AGGTGCGTCCT | -0.881 z-score | -0.757 z-score | -0.281 z-score | -0.82 z-score | -0.633 z-score | -0.695 z-score | -0.608 z-score | -1.1 z-score | -0.46 z-score
13 | CGGGAAGCCCT | 0.636 z-score | -0.369 z-score | -0.0378 z-score | -0.188 z-score | 0.0317 z-score | -0.513 z-score | -0.178 z-score | -0.133 z-score | 0.19 z-score
14 | GGGGTTGTCCC | 2.19 z-score | 0.663 z-score | 2.99 z-score | 1.73 z-score | 2.67 z-score | 2.02 z-score | 1.88 z-score | 1.31 z-score | 2.32 z-score
15 | CAAAGCCTCCC | -0.873 z-score | -0.992 z-score | -0.631 z-score | -0.874 z-score | -0.823 z-score | -0.859 z-score | -0.707 z-score | -1.19 z-score | -0.839 z-score
